Common to all, as to conditions: mRNA level, 48 h; actives raise or lower the signal
Read-out in assay [1]: Bcl-2 (BAD) gene, BAD (gene 572)
Description: LTEA_HepaRG_BAD: Life Technologies and Expression Analysis (LTEA) Assay for Bcl-2 (BAD) gene using HepaRG (AID 2283469). In short, it runs like this:
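Activity values reflect up- or down-regulation of BAD mRNA in human HepaRG hepatic cells treated 48 h in serum-free medium, with eight-point half-log dosing capped at 100 uM and 0.5% DMSO vehicle.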

Read-out in assay [2]: Bcl-2 (BAX) gene, BAX (gene 581)
Description: LTEA_HepaRG_BAX: Life Technologies and Expression Analysis (LTEA) Assay for Bcl-2 (BAX) gene using HepaRG (AID 2283470). An outline of the steps: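 Cells were thawed, plated for 48 h, moved to serum-free induction medium and dosed for 48 h (highest concentration 100 uM, half-log steps, 0.5% DMSO). Total RNA was then analysed for BAX expression by qRT-PCR.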

Read-out in assay [3]: adenosine kinase (ADK) gene, ADK (gene 132)
Description: LTEA_HepaRG_ADK: Life Technologies and Expression Analysis (LTEA) Assay for adenosine kinase (ADK) gene using HepaRG (AID 2283471). An outline of the steps: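 ADK expression quantified by qRT-PCR, normalised to three housekeeping genes, after 48 h exposure of HepaRG cells to eight concentrations (top 100 uM, half-log steps, duplicate, 0.5% DMSO). Up- or down-regulation fitted relative to vehicle.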

Read-out in assay [4]: Alpha-fetoprotein (AFP) gene, AFP (gene 174)
Nature of the assay: LTEA_HepaRG_AFP: Life Technologies and Expression Analysis (LTEA) Assay for Alpha-fetoprotein (AFP) gene using HepaRG (AID 2283472). An outline of the steps: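 Chemicals were tested on differentiated HepaRG cells for 48 hours at eight concentrations up to 100 uM, with 0.5% DMSO as vehicle. AFP expression was then quantified by qRT-PCR and analyzed for gain or loss relative to DMSO.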

Read-out in assay [5]: Apolipoprotein A-V (APOA5) gene, APOA5 (gene 116519)
Nature of the assay: LTEA_HepaRG_APOA5: Life Technologies and Expression Analysis (LTEA) Assay for Apolipoprotein A-V (APOA5) gene using HepaRG (AID 2283474). An outline of the steps:
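HepaRG, 48 h chemical exposure in serum-free induction medium, 8-pt half-log series (top 100 uM), 0.5% DMSO vehicle, duplicates. Readout: APOA5 mRNA by qRT-PCR, housekeeping-normalized; bidirectional fit vs DMSO baseline.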

Read-out in assay [6]: Apoptosis regulator Bcl-2 (Homo sapiens) (UniProt P10415)
Nature of the assay: LTEA_HepaRG_BCL2: Life Technologies and Expression Analysis (LTEA) Assay for Bcl-2 gene using HepaRG (AID 2283475). An outline of the steps:
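Plated human HepaRG cells are exposed to test chemicals for 48 h across eight concentrations from 100 uM downward in half-log steps (0.5% DMSO). BCL2 expression is then measured by qRT-PCR with housekeeping normalisation and fitted bidirectionally against vehicle.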

Read-out in assay [7]: Bcl-2 (BID) gene, BID (gene 637)
Nature of the assay: LTEA_HepaRG_BID: Life Technologies and Expression Analysis (LTEA) Assay for Bcl-2 (BID) gene using HepaRG (AID 2283476). In short, it runs like this:
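Cells are plated, cultured 48 h, switched to serum-free induction medium, then dosed 48 h (100 uM top, half-log steps, 0.5% DMSO). RNA is isolated and BID expression read by qRT-PCR.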

Read-out in the next assay: Caspase-3 (Homo sapiens) (UniProt P42574)
Description: LTEA_HepaRG_CASP3: Life Technologies and Expression Analysis (LTEA) Assay for cysteine-aspartic acid protease (CASP3) using HepaRG (AID 2283477). An outline of the steps: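 HepaRG, 48 h exposure, 8 conc. (top 100 uM, half-log steps, duplicate), 0.5% DMSO vehicle; qRT-PCR of CASP3 transcript, housekeeping-normalised (ACTB/GAPDH/POLR2A); bidirectional curve fit vs DMSO baseline.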

Read-out in assay [8]: Cytochrome P450 (CYP24A1), CYP24A1 (gene 1591)
Description: LTEA_HepaRG_CYP24A1: Life Technologies and Expression Analysis (LTEA) Assay for Cytochrome P450 (CYP24A1) using HepaRG (AID 2283478). An outline of the steps:
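qRT-PCR read-out: CYP24A1 transcript levels normalized to three housekeeping genes, bidirectional curve fits against 0.5% DMSO baseline. Human HepaRG cells treated 48 h with chemicals at eight concentrations from 100 uM in half-log steps.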

Read-out in assay [9]: Cytochrome P450 (CYP1A2), CYP1A2 (gene 1544)
Description: LTEA_HepaRG_CYP1A2: Life Technologies and Expression Analysis (LTEA) Assay for Cytochrome P450 (CYP1A2) using HepaRG (AID 2283479). An outline of the steps:
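HepaRG, 48 h exposure, top 100 uM, half-log 8-pt, 0.5% DMSO vehicle, duplicates. Readout: TaqMan qRT-PCR of CYP1A2 mRNA, housekeeping-normalized (ACTB/GAPDH/POLR2A). Gain/loss fit relative to DMSO baseline.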

Read-out in assay [10]: cysteine-aspartic acid protease (CASP8), CASP8 (gene 841)
Nature of the assay: LTEA_HepaRG_CASP8: Life Technologies and Expression Analysis (LTEA) Assay for cysteine-aspartic acid protease (CASP8) using HepaRG (AID 2283480). An outline of the steps:
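Concentration-response in duplicate up to 100 uM (half-log steps, 0.5% DMSO) on differentiated HepaRG cultures for 48 h. Expression change of CASP8 mRNA is determined by TaqMan qRT-PCR with housekeeping-gene normalization.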

Read-out in assay [11]: Cytochrome P450 2C19 (Homo sapiens) (UniProt P33261)
Description: LTEA_HepaRG_CYP2C19: Life Technologies and Expression Analysis (LTEA) Assay for CYP2C19 using HepaRG (AID 2283482). In short, it runs like this:
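HepaRG, 48 h chemical exposure, 8-pt half-log series from 100 uM in 0.5% DMSO, duplicates. Readout: CYP2C19 mRNA by TaqMan qRT-PCR, housekeeping-normalized. Bidirectional fit vs DMSO baseline; phenobarbital 1mM as induction control.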

Read-out in another assay: CYP2C8 (gene 1558)
Description: LTEA_HepaRG_CYP2C8: Life Technologies and Expression Analysis (LTEA) Assay for CYP2C8 using HepaRG (AID 2283483). In short, it runs like this: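 This is a transcriptional endpoint in HepaRG cultures: 48 h exposure, highest concentration 100 uM. CYP2C8 mRNA is quantified by TaqMan qRT-PCR.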

Read-out in a further assay: CYP2E1 (gene 1571)
Description: LTEA_HepaRG_CYP2E1: Life Technologies and Expression Analysis (LTEA) Assay for CYP2E1 using HepaRG (AID 2283485). An outline of the steps:
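Readout is qRT-PCR of CYP2E1 mRNA, normalized to three housekeeping genes and fitted bidirectionally against 0.5% DMSO. HepaRG cells were dosed 48 h at eight concentrations, highest 100 uM with half-log dilutions.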

Read-out in the next assay: CYP4A11 (gene 1579)
Nature of the assay: LTEA_HepaRG_CYP4A11: Life Technologies and Expression Analysis (LTEA) Assay for CYP4A11 using HepaRG (AID 2283486). An outline of the steps:
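CYP4A11 transcript levels were quantified by TaqMan qRT-PCR after HepaRG human liver cells were treated for 48 hours with test chemicals (top 100 uM, half-log dilutions, 0.5% DMSO). Gain or loss of signal was fitted relative to DMSO.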

Read-out in assay [12]: Cytochrome P450 3A4 (Homo sapiens) (UniProt P08684)
Description: LTEA_HepaRG_CYP3A4: Life Technologies and Expression Analysis (LTEA) Assay for CYP3A4 using HepaRG (AID 2283487). An outline of the steps: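 Differentiated HepaRG cells, plated 48 h, then dosed 48 h in serum-free induction medium with 0.5% DMSO, 8 half-log concentrations up to 100 uM, duplicate. CYP3A4 mRNA by qRT-PCR, normalized to ACTB/GAPDH/POLR2A; bidirectional fit versus DMSO.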

Read-out in assay [13]: DNA damage-inducible transcript 3 (DDIT3), DDIT3 (gene 1649)
Description: LTEA_HepaRG_DDIT3: Life Technologies and Expression Analysis (LTEA) Assay for DNA damage-inducible transcript 3 (DDIT3) using HepaRG (AID 2283488). An outline of the steps: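 Cells are human HepaRG liver cells treated for 48 h with eight half-log concentrations up to 100 uM in 0.5% DMSO. Transcript levels come from qRT-PCR normalized to three housekeeping genes, with activity fitted in both directions relative to vehicle.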

Read-out in assay [14]: Cytochrome P450 (CYP2B6), CYP2B6 (gene 1555)
Description: LTEA_HepaRG_CYP2B6: Life Technologies and Expression Analysis (LTEA) Assay for Cytochrome P450 (CYP2B6) using HepaRG (AID 2283481). An outline of the steps: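 Read-out is CYP2B6 mRNA by TaqMan qRT-PCR, normalized to three housekeeping genes and fitted bidirectionally against 0.5% DMSO baseline. Human HepaRG cells received test chemicals for 48 h, top concentration 100 uM, half-log dilutions.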

Read-out in another assay: CYP2C9 (gene 1559)
Nature of the assay: LTEA_HepaRG_CYP2C9: Life Technologies and Expression Analysis (LTEA) Assay for CYP2C9 using HepaRG (AID 2283484). An outline of the steps: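 Eight-point concentration-response (highest 100 uM, half-log dilutions) in HepaRG cells for 48 h; CYP2C9 expression by qRT-PCR normalized to ACTB, GAPDH, POLR2A. Bidirectional fit, DMSO baseline.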

Each structure is given as a SMILES string. Active and inactive are the calls of the source. How the source made its calls: active means hit-call score of the fitted dose curve at least 0.9, where 1 is the maximum; inactive means score below 0.9.

Sequence of Cytochrome P450 3A4 (Homo sapiens) (P08684 whole entry, looked up): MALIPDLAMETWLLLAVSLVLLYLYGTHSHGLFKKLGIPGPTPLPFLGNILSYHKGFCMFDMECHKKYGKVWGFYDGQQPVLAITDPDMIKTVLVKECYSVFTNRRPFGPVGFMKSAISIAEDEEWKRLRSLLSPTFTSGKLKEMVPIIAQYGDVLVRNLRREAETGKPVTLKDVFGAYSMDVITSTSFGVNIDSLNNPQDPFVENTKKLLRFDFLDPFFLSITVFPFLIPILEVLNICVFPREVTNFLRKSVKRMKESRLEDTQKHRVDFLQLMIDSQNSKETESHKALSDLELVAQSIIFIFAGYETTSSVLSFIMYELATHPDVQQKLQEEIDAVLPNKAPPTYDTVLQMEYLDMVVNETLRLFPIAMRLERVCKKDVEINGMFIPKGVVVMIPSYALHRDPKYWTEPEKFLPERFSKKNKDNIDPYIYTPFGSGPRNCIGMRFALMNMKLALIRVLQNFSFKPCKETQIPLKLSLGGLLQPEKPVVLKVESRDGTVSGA
Sequence of Apoptosis regulator Bcl-2 (Homo sapiens) (P10415 whole entry, looked up): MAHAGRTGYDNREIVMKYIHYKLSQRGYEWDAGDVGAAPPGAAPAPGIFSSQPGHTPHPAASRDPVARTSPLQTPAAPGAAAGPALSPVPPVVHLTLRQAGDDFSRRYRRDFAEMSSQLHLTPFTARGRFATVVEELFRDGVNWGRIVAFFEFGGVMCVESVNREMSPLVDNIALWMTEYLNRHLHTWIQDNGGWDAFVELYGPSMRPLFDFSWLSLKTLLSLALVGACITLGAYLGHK
Sequence of Caspase-3 (Homo sapiens) (P42574 whole entry, looked up): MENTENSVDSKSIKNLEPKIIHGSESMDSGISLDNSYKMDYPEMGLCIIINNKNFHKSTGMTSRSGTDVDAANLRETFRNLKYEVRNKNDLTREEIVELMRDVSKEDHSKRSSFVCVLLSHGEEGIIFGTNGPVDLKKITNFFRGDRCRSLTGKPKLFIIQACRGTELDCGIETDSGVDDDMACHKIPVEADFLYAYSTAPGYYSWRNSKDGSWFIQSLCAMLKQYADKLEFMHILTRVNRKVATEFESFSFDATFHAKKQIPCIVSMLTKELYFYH
Sequence of Cytochrome P450 2C19 (Homo sapiens) (P33261 whole entry, looked up): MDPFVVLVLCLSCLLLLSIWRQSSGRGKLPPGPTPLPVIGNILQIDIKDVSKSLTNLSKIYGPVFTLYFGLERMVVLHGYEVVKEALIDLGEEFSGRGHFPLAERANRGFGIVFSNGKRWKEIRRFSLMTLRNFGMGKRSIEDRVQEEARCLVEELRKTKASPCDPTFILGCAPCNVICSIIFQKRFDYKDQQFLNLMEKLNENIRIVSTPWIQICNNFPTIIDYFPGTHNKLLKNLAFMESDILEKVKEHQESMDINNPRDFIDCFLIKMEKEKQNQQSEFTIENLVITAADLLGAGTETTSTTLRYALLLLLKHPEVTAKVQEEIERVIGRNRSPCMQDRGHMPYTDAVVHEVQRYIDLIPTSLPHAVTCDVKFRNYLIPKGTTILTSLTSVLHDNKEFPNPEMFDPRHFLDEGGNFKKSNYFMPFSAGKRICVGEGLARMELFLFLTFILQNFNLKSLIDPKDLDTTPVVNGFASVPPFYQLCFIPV

For orientation: AC50 means the concentration giving half of the maximal activity seen. Consider `O=c1c(O)c(-c2ccc(O)c(O)c2)oc2cc(O)cc(O)c12`, for which the molecule was classed as inactive in assay [1], in assay [2], in [3], in [5], in assay [6] and in assay [7]. Moreover, the molecule was called inactive (in the assay with Caspase-3 (Homo sapiens); in assay [8]; in assay [10]; in [11]; in the assay with CYP2C8 (gene 1558); with CYP2E1 (gene 1571)). In addition, the result in assay [12] and in assay [13] was inactive. Also, the AC50 in assay [4] was 79 µM (active); in [9], 0.806 µM (active); with CYP4A11 (gene 1579), 50 µM (active).
For `Cc1ccc(Cl)cc1`, the result in assay [1], in [2], in [3], in assay [4], in [5] and in assay [6] was inactive. Further, the molecule was called inactive (in assay [7]; with Caspase-3 (Homo sapiens); in [8]; in assay [9]; in assay [14]; in [11]). Besides, the molecule was called inactive (with CYP2C8 (gene 1558); with CYP2E1 (gene 1571); with CYP4A11 (gene 1579); in assay [12]; in assay [13]).
On to `Clc1cc(Cl)c(Cl)cc1Cl`, for which the outcome in assay [1], in assay [2], in [3], in assay [4], in assay [5] and in [6] was inactive. Also, the outcome (in assay [7]; with Caspase-3 (Homo sapiens); in assay [8]; in [9]; in assay [10]; in [11]) was inactive. The call (with CYP2C8 (gene 1558); in the assay with CYP2C9 (gene 1559); in the assay with CYP2E1 (gene 1571); with CYP4A11 (gene 1579); in assay [12]; in [13]) was inactive.
For the molecule `COc1ccc(S(=O)(=O)N2C(=O)[C@@](c3ccccc3OC)(N3C[C@H](O)C[C@H]3C(=O)N(C)C)c3cc(Cl)ccc32)c(OC)c1`, the molecule was called inactive in assay [1], in [7], in assay [8] and in assay [10]. The AC50 was 19 µM (active) in [2]; 12.1 µM (active) in assay [3]; 29.4 µM (active) in [4]; 38.5 µM (active) in assay [5]; 50 µM (active) in assay [6]; 12.2 µM (active) in the assay with Caspase-3 (Homo sapiens). Moreover, the AC50 in [9] is 22.2 µM (active); in [11], 21.5 µM (active); in the assay with CYP2C8 (gene 1558), 23 µM (active); in the assay with CYP2C9 (gene 1559), 20.5 µM (active); with CYP2E1 (gene 1571), 33.6 µM (active); with CYP4A11 (gene 1579), 26.6 µM (active). The concentration at half-maximal activity (AC50) is 32.9 µM (active) in [12] and 73.8 µM (active) in [13].
As for `COCCOCCOC`, the AC50 was 1.39 µM (active) in assay [1]; 2.17 µM (active) in assay [3]; 0.517 µM (active) in assay [4]; 0.723 µM (active) in assay [6]; 1.05 µM (active) in [7]; 0.423 µM (active) in the assay with Caspase-3 (Homo sapiens). Moreover, the half-maximal activity concentration (AC50) is 0.388 µM (active) in assay [8], 0.95 µM (active) in assay [9], 0.712 µM (active) in the assay with CYP2C8 (gene 1558) and 1.38 µM (active) in assay [13]. Further, the molecule was called inactive (in [2]; in assay [5]; in [11]; with CYP2E1 (gene 1571); with CYP4A11 (gene 1579); in [12]).
As for `CN1CCCC1=O`, the molecule was called inactive in [1], in assay [2], in assay [3], in assay [4], in [5] and in assay [6]. The result (in assay [7]; with Caspase-3 (Homo sapiens); in [8]; in assay [10]; in assay [11]; in the assay with CYP2C8 (gene 1558)) was inactive. Moreover, the result (with CYP2E1 (gene 1571); with CYP4A11 (gene 1579); in assay [12]; in [13]) was inactive. The AC50 in assay [9] was 31.5 µM (active).
For `Cc1ccc(C)c(O)c1C`, the molecule was classed as inactive in assay [1], in assay [2], in assay [3], in [4], in assay [5] and in assay [6]. The molecule was called inactive (in assay [7]; with Caspase-3 (Homo sapiens); in [8]; in assay [10]; in assay [11]; with CYP2C8 (gene 1558)). Moreover, the molecule was called inactive (with CYP2C9 (gene 1559); in the assay with CYP2E1 (gene 1571); with CYP4A11 (gene 1579); in assay [12]; in assay [13]). Further, in assay [9], the AC50 was 50 µM (active).
